PostGolgi ctrl = growth inhibition of yeast control strain, primary screen, counter-screen for post-Golgi transport modulator project. 98,000 compounds, 5% hits. efflux-deficient yeast background strain, growth absorbance A615, 16 h. inhibition, % at 10 µM. AID 738, 2007
hDAT+cocaine = changed hDAT dopamine uptake under cocaine IC80, either direction, primary screen, cocaine antagonist project, cell-based, LLC-PK1 hDAT, [14C]-dopamine uptake, MLSMR | LLC-PK1 hDAT cells, [14C]-dopamine uptake with cocaine IC80; actives deviate in either direction | B-score at 10 µM | 110,000 compounds, 1.3% hits | AID 449768, 2010;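 active = Z score or B-score, a plate-position-corrected score, falls beyond the plate's 99.7% confidence bounds, in either direction; inactive = both scores lie inside the 99.7% bounds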;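 note: scored against the spread of the other compound wells on the same plate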
Cav3 T inh = Cav3.2 calcium influx blockers – cell-based, Fluo-4 calcium fluorescence, FDSS, MLSMR library, primary screen; Cav3.2-expressing cells; hits give low values; B-score at 10 µM; 100,000 compounds, 4% hits;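 active = single-dose well whose peak fluorescence ratio is a statistical outlier from its plate by either plate-standardised score or position-corrected B-score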
D1 mod = D1 CRE-luciferase signal change, two-sided – cell-based, HEK293 D1, dopamine EC30, D1 allosteric modulator project, primary screen | dopamine EC30 potentiation; actives deviate in either direction | B-score at 10 µM | 58,000 compounds, 5.9% hits | AID 641, 2007;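 active = luminescence count or its row- and column-corrected plate score outside the 99.7% band of the plate's sample wells, on either side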
PLAP act = PLAP enzyme activators, biochemical, luminescence, HTS; purified PLAP enzyme, luminescent substrate read-out; hits give high values; activation fold at 20 µM; 96,000 compounds, 1.2% hits; AID 696, 2007; in the data active = activation fold above about 2
Target sequence (P05187 whole entry, looked up): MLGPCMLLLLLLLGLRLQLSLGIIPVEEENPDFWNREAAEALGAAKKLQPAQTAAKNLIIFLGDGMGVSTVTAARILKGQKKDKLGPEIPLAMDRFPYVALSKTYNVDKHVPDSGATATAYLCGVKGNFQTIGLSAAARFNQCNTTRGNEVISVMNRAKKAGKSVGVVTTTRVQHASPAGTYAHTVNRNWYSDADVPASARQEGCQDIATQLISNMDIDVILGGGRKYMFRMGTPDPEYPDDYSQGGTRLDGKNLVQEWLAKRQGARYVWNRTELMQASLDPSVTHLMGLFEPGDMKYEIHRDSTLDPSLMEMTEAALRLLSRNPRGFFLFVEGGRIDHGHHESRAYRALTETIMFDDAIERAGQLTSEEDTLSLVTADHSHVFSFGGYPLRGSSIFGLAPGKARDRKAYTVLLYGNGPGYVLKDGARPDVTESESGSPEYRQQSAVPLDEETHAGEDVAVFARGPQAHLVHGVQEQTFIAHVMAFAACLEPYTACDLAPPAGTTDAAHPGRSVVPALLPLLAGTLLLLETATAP
PostGolgi yeast = phenotypic screen on post-Golgi transport, primary screen; AID 739, 2007; 98,000 compounds, 0.9% hits; inhibition, % at 10 µM; post-Golgi transport phenotypic cell assay;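 note: yeast cells grown in 1536-well plates; yeast grown about 18 h at 30C before absorbance read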
Numbers without * were called inactive; . = not tested or not shown. Rows were chosen to be rich in hits. Some 12% of all compounds tested hit in one or more screens of this group. Cut-off read from the data, not from the text of the source, unless noted: active = inhibition above about 30%; inactive = the rest.

SMILES | PostGolgi ctrl | hDAT+cocaine | Cav3 T inh | D1 mod | PLAP act | PostGolgi yeast
COc1ccc(OCC(=O)NNc2c3ccccc3nc3ccccc23)cc1 | 20 | -1.3 | -2 | . | 0.8 | 25
Cc1ccc(C(=O)Nc2ccccc2-c2ccccc2)cc1S(=O)(=O)Nc1cccc(C)c1C | 11 | -0.35 | -6.3* | . | 1.3 | -2
CC(C)(C)NS(=O)(=O)c1cccc(S(=O)(=O)c2cccc(S(=O)(=O)NC(C)(C)C)c2)c1 | 3 | . | . | -2.8 | . | -5
Cc1cccn2c(=O)c3cc(C(=O)N4CCc5ccccc54)n(C)c3nc12 | . | . | . | 0.2 | . | .
CCOC(=O)Cn1c(-c2ccccc2)nc2ccccc2c1=O | 8 | -0.099 | -1.7 | . | 0.9 | 12
CCn1c(SCC(=O)Nc2nc(-c3ccccc3)cs2)nnc1-c1ccccc1 | 58* | -0.52 | -3.1 | -2 | 2* | 9
CCCCc1c(O)nc(SCC(=O)NCCc2ccc(OC)c(OC)c2)[nH]c1=O | 3 | 0.0012 | -1.4 | 0.98 | 1 | -3
O=C(Nc1ccccc1)NC1(C(=O)N2CCN(c3ncccn3)CC2)CCCCC1 | 1 | 0.069 | -0.61 | -0.29 | 0.7 | 4
Cc1ccc(C(=O)C2CCN(CC(=O)Nc3ccc(N(C)C)cc3)CC2)cc1 | 2 | 0.19 | -0.36 | 0.21 | 1.7 | 0
CC(C)CNC(=O)c1ccc(COc2ccc(Cl)cc2Cl)o1 | 32* | 0.97 | -4.5* | . | 1 | -9
O=C(Nc1ccc(S(=O)(=O)N2CCCCC2)cc1)c1ccc(CN2CCc3ccccc3C2)cc1 | 54* | -0.042 | -2.4 | . | 1.4 | -2
CCN(CC)C(=O)c1cc2sc3ccccc3c2s1 | 30* | 0.6 | -1.8 | 0.12 | 1.3 | -7
COc1cc(SC)ccc1C(=O)NCc1ccc(C)cc1 | 24 | 2 | -1.8 | . | 0.9 | 44*
COc1ccc(C2N(c3cc(Cl)ccc3OC)C(=O)C3CCCN32)cc1OC (stereo not drawn) | 8 | -0.42 | 0.82 | 1.7 | 1.5 | 0
O=C(NCc1ccccc1)c1onc(CSc2ccccc2)c1C(=O)NCc1ccccc1 | . | 1.6* | -1.9 | . | . | .
O=C(CN(Cc1ccc(F)cc1)C(=O)Cn1nnc2ccccc21)NCC1CCCO1 (stereo not drawn) | 5 | 0.56 | 0.58 | -0.00074 | . | 3
O=C(CN1CCCC1)Nc1ccc(-c2nc3cc(NC(=O)CN4CCCC4)ccc3o2)cc1 | 6 | 0.7 | 0.84 | 1.4 | 1.7 | -1
CCCNC(=O)c1c(N)n(-c2cc(OC)cc(OC)c2)c2nc3ccccc3nc12 | 27 | 0.046 | -6.5* | -0.17 | 1.9 | -7
O=C(/C=C/c1ccccc1)NNC(=O)c1cccc(Cl)c1 | 8 | 0.032 | 0.52 | . | 1 | 2
FC(F)(F)c1nc(N2CCCC2)ncc1-c1nnnn1-c1ccccc1 | 19 | -0.0058 | -0.93 | . | 0.9 | -1
CC1=C(C)[N+](=O)C2CCCCC2N1[O-] (stereo not drawn) | 0 | -1.2 | 0.87 | -0.2 | 0.9 | 2
Cc1cc(C)cc(N(CC(=O)NCc2ccco2)S(=O)(=O)c2c(C)noc2C)c1 | 19 | -0.74 | 0.0081 | 0.062 | 1.1 | 6
NC(=O)c1c(NC(NC(=O)c2ccco2)C(=O)c2ccc(Cl)cc2)sc2c1CCCC2 (stereo not drawn) | 7 | -0.13 | -0.68 | . | 1.7 | -2
COCCn1nnnc1C(c1cccs1)N1CCN(c2cc(C)ccc2C)CC1 (stereo not drawn) | 23 | 0.39 | -4.3* | 0.31 | 1.5 | -11
CCOc1cc(S(=O)(=O)NCc2ccccn2)ccc1Cl | . | 0.42 | 0.87 | . | . | .
SMILES | PostGolgi ctrl | hDAT+cocaine | Cav3 T inh | D1 mod | PLAP act | PostGolgi yeast
O=C1c2ccccc2N2C(=O)c3ccccc3C2N1O (stereo not drawn) | 5 | 0.71 | -0.54 | . | 1 | 8
CN(c1ccc(Cl)cc1)c1cc(=O)n(C)c2ccccc12 | 64* | 3.1* | -3.4 | 0.18 | 1.5 | 1
CN(C)c1ccc(NC(=S)c2ccccn2)cc1 | . | . | . | -6.2* | . | .
CCOC(=O)c1ccc(NC(=O)CCc2nc(-c3ccccc3Cl)no2)cc1 | 17 | . | -3.8* | -0.3 | 1.4 | -3
COc1ccc(S(=O)(=O)Nc2cc(C)c(O)c(S(=O)(=O)c3ccccc3)c2)cc1 | 6 | 0.25 | -5.1* | 0.81 | 1 | -22
CC(C)(C)C(=O)/C=c1\[nH]c(=O)/c(=C\c2ccc(C#N)cc2)s1 | 12 | -0.048 | -4.3 | 0.016 | 1.1 | -2
CC(C)N(CCc1ccncc1)C(=O)Nc1ccc(Cl)c(Cl)c1 | 90* | -1 | 0.26 | -0.016 | 0.8 | 91*
CCCCCCCOc1ccc(OC(=O)c2ccncc2)cc1 | -1 | 0.25 | 0.82 | . | 1.1 | -4
CSc1nnc2n(C)c3c(c(=O)n12)C1(CCCC1)Cc1ccccc1-3 | 38* | -0.92 | -1.1 | . | 1 | 1
Cc1cccc(S(=O)(=O)c2c(N)n(/N=C/c3ccco3)c3nc4ccccc4nc23)c1 | 32* | 0.045 | -0.15 | -0.55 | 1.6 | 6
O=C(COc1ccccc1F)NC1CCN(Cc2ccccc2)CC1 | 28 | -0.56 | 0.66 | . | 1.6 | 54*
CC(C)(C)OCC(NC(=O)C(CC(N)=O)NC(=O)OC(C)(C)C)C(=O)OC(C)(C)C (stereo not drawn) | 3 | -0.42 | -1.2 | -0.038 | 1.3 | 3
CCOC(=O)Cn1c(=O)c2c(nc(N3CCOCC3)n2C)n(C)c1=O | 0 | -0.87 | 0.16 | . | 1.2 | -3
Cn1ncc([N+](=O)[O-])c1C(=O)N1CCOCC1 | -5 | -0.14 | 0.076 | . | 0.9 | -2
Cc1cc(NC(=O)CCC(=O)N(CCc2ccccc2)C(C(=O)NC2CCCC2)c2ccco2)no1 (stereo not drawn) | -4 | 0.55 | -3.7* | 0.19 | 0.9 | -5
Cc1cccc(C2CC(c3ccc(Br)cc3)Nc3nc(N)nn32)c1 (stereo not drawn) | 6 | 1.1 | -0.26 | 0.71 | 1 | 0
CCc1cc(/C(Cc2ccc3ccccc3n2)=N\O)c(O)cc1O | 13 | 1 | -3.9* | . | 1.1 | -4
Cc1nc2ccccc2n2c(O)c(CC(=O)O)cc12 | -5 | -0.36 | -6.3* | -0.013 | 1 | 9
Cc1noc(C)c1CSc1nc2ccccc2c(=O)n1-c1ccc(Cl)cc1 | 38* | -0.73 | -2.9 | . | 1.3 | -6
O=C1C(C=NCc2cccnc2)=C(O)c2ccccc21 | 40* | -0.27 | . | -2.8 | 1.1 | -8
COc1ccc(S(=O)(=O)Cc2ccc(C(=O)N3CCc4ccccc4C3)o2)cc1 | -2 | 2.4* | -0.015 | -0.022 | 1.7 | 7
NC(=O)c1ccc2c(c1)OCCO2 | 6 | -1.2 | -1.1 | 0.14 | 1 | -4
CCc1ccc(NC(=O)C(C)Oc2nnc(-c3cccs3)c(-c3cccs3)n2)cc1 (stereo not drawn) | 2 | -0.032 | -4.4* | . | 1 | -4
COC(=O)C(CC(C)C)NC(=O)c1ccc([N+](=O)[O-])c(C)c1 (stereo not drawn) | 1 | -1.4 | 0.15 | . | 1 | 2
